As a reminder, the viability is a read-out of living cells in per cent, often relative to untreated cells. In general, inhibition refers to the change of the read-out against control, counted positive when it falls.

Several values for one entry are separate records, joined by “and”; a condition that tells them apart may be missing. Equal values may be shown once. Activity calls are given as the source filed them. Rule as the data show it, unless noted: active = parasite load remaining mostly below about 12% (no sharp cut-off); inactive = mostly above about 10%.

Assay [1] can be described thus: suppressors of polyQ aggregation in yeast, 75Q-TubU reporter (AID 1593). The conditions noted are these: Yeast 75Q polyglutamine aggregation reporter.
Assay [2] in a line: inhibitors of mitochondrial cytochrome c release, biochemical, purified mitochondria (AID 1603).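 Also: mouse liver mitochondria challenged with calcium chloride; signal normalized to the plate average as 100%.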 The settings on record: stronger effect = lower value.
Assay [3] can be described thus: inhibitors of polyQ protein aggregation (AID 1604). The settings on record: polyglutamine-induced protein aggregation inhibition assay; stronger effect = higher value; tested at 2.5 µM.
Assay [4] can be described thus: liver-stage malaria parasite growth inhibition, primary screen, cell-based, HepG2, luciferase luminescence, HepG2 viability (AID 624349).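 Also: 100% = mean of DMSO negative control wells on the same plate.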 The settings on record: P. berghei liver stage in HepG2, luciferase luminescence, concentration not given here; parasite load remaining: stronger effect = lower value; viability: measured here: HepG2 viability without parasites.
Assay [5] is described as follows: stimulators of nuclear beta-catenin in C2C12, primary screen, imaging, WNT3A-conditioned medium, mouse C2C12, NPC library (AID 1117326; in the data active = nuclear beta-catenin stimulation mostly above about 4.2%, no sharp cut-off; inactive = mostly below about 10%). The conditions noted are these: stronger effect = higher value.
A short description of assay [6]: stimulators of insulin release from INS-1E, primary screen, cell-based, 5 mM glucose, NPC library (AID 1117329;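 active = compound raises insulin release from rat beta cells at 5 mM glucose, no numeric limit stated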). The settings on record: rat INS-1E insulin secretion, at 10 µM, stronger effect = higher value.
A short description of assay [7]: growth inhibition of GSK3B-pretreated HCT116 cells – cell-based, CellTiter-Glo, 0.2 to 20 µM (AID 1117336;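 active = compounds lowering colon cancer cell viability after pretreatment blocking the GSK3B kinase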). The conditions noted are these: HCT116 viability after GSK3B inhibitor, at 20 µM, stronger effect = higher value.
The nature of assay [8]: inhibition of endothelial tube formation, primary screen, imaging, VEGF stimulated, CD31 staining, tube area, NPC library (AID 1117340;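 active = compound that reduces growth-factor-driven endothelial tube area in a mixed cell culture, no cutoff stated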). The conditions noted are these: VEGF-stimulated ADSC/ECFC co-culture, at 10 µM, stronger effect = higher value.
Assay [9] in a line: glucagon-like peptide 1 release enhancers, primary assay, NCI-H716 cell line, NPC library (AID 1117341;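 active = compound raises GLP1 secretion from the human gut endocrine cells, with no numeric limit stated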). The conditions noted are these: NCI-H716 cells, at 10 µM, stronger effect = higher value.
A short description of assay [10]: HCT116 colon cancer cell growth inhibition, primary screen, CellTiter-Glo luminescence, NPC library (AID 1117342;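 active = compounds that lower survival of HCT116 colon cancer cells in the luminescence readout, no numeric limit stated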). The conditions noted are these: at 20 µM (top of the series).
The nature of assay [11]: CellTiter-Glo luminescent readout of SW480 viability loss, NPC library primary (AID 1117343;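 active = compounds that lower viability of the colon cancer cells in the luminescence readout, with no numeric limit stated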). The conditions noted are these: CellTiter-Glo luminescence; at 20 µM (top of the series). A general note: In ATP-based viability assays light output follows the ATP content of the culture.
The nature of assay [12]: decreased DLD-1 cellular survival, CellTiter-Glo luminescent readout, NPC compound collection, primary HTS (AID 1117346;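 active = compounds that lower survival of DLD-1 colon cancer cells in the luminescence readout, no cutoff given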). The settings on record: DLD-1 viability, CellTiter-Glo luminescence; at 20 µM (top of the series).
Assay [13] deals with 6-phosphogluconate dehydrogenase, decarboxylating (Homo sapiens) (UniProt P52209). In words: 6PGD enzyme inhibitors, primary screen, biochemical, human, recombinant enzyme, NADPH absorbance (AID 1159550;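 active = at least 20% inhibition of 6-phosphogluconate dehydrogenase activity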). The conditions noted are these: recombinant 6PGD, NADPH absorbance 341 nm; at 10 µM; stronger effect = higher value.
Sequence of 6-phosphogluconate dehydrogenase, decarboxylating (Homo sapiens) (P52209 whole entry, looked up): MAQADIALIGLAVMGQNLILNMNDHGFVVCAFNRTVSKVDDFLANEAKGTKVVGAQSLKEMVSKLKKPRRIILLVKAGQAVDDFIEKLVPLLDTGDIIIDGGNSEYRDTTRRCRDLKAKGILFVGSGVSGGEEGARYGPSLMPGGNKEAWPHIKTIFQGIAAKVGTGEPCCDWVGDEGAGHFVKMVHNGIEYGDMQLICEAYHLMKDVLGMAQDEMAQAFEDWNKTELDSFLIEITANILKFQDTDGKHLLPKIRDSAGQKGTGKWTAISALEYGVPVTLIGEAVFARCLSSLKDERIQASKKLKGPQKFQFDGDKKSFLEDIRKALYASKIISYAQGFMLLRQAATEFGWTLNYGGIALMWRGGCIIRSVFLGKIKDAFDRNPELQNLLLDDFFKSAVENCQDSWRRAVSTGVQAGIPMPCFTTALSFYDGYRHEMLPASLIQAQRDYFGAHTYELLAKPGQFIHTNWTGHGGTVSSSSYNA
Assay [14] in a line: differential killing of epithelial or mesenchymal cells, primary screen, imaging, PC-3E GFP, TEM4-18 mCherry, co-culture (AID 1345086;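 active = compounds killing one labelled cell type while sparing the other, by normalised counts and ratio limits, not self-fluorescent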;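 as to all read-outs here: cells exposed to compound for 72 h before imaging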;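 as to red/green cell ratio (normalised): normalised mesenchymal count divided by normalised epithelial count so high means epithelial killing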). The settings on record: imaging cell counts, at 1 µM; for red/green cell ratio (normalised): actives lie on both sides.
The subject of assay [15] is Aerobactin synthetase IucA (Klebsiella pneumoniae hvKP1). Nature of the assay: Biochemical IucA enzyme inhibition primary screen of the Spectrum library (AID 1346200; call rule not given here;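 also: 100% = wells without compound and 0% = wells lacking enzyme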). The conditions noted are these: malachite green pyrophosphate, A620, at 8 µM, stronger effect = lower value.
The nature of assay [16]: sensitizers of A549 cells to miR-34 induction, primary screen, imaging, A549 dox-inducible miR-34, nuclei and caspase counts (AID 1347080;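 active = compounds whose cell count with miR-34 switched on is under 0.7 times the count with it off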). The conditions noted are these: A549 miR-34 inducible, Hoechst nuclei count, 48 h.
The nature of assay [17]: survival rescue of mitochondrial mutant cells in low glucose, primary screen, MELAS cybrids, Rieske KO mouse fibroblasts, CellTiter-Glo (AID 1508586;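 active = mean z-score across replicates of 1.96 or higher in either the MELAS or the Rieske mutant cell line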;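 also: z relative to plate mean and SD of compound and empty wells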).
Assay [18] concerns the target NAD(+) hydrolase SARM1 (Homo sapiens) (UniProt Q6SZW1). Nature of the assay: SARM1 TIR NADase inhibitors, cell lysate, NAD-Glo luminescence (AID 1508614;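 active = compound whose remaining NAD level is above about 45 nM, limit read from the data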;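 also: higher remaining NAD means stronger inhibition of SARM1 NADase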). The conditions noted are these: SAM-TIR HEK293T lysate NADase, at 1 µM, stronger effect = higher value.
For assay [19], the target named is Mitogen-activated protein kinase 7 (Homo sapiens) (UniProt Q13164). Nature of the assay: ERK5 transactivation activators in reporter cells, primary screen, cell-based, HTS (AID 1508626;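 active = luciferase signal above three times the same-plate solvent-only control wells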;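 also: luciferase driven by Gal4-ERK5 fusion binding five Gal4 sites before minimal TATA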). The settings on record: HeLa Gal4-ERK5 transactivation, 18 h, at 5 µM, stronger effect = higher value.
Sequence of Mitogen-activated protein kinase 7 (Homo sapiens) (Q13164 whole entry, looked up, the tested form may be a part): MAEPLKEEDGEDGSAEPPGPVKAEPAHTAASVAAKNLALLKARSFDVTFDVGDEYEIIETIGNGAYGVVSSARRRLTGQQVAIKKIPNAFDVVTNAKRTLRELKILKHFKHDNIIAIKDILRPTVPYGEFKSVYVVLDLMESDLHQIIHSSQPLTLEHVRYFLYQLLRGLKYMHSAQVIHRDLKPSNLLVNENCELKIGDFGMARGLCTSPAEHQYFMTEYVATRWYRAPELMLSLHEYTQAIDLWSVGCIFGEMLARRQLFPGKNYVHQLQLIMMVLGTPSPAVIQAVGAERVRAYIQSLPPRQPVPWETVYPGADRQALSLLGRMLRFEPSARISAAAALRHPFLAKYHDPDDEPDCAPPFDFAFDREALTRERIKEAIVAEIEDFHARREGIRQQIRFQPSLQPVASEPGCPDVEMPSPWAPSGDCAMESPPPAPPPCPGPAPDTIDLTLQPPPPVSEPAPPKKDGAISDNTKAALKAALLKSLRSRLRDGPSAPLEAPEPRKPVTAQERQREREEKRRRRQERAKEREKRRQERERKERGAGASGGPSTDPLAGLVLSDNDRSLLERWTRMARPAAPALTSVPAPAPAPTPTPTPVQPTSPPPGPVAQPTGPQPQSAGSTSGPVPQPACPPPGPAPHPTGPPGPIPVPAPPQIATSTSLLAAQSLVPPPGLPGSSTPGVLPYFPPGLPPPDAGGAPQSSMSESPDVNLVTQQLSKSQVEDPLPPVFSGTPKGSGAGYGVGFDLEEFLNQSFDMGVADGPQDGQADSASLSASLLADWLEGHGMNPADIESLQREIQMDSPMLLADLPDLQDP
A short description of assay [20]: viability rescue of complex I mutant cybrids, primary screen, cell-based, galactose medium, ATP luminescence (AID 1645843;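 active = z-score of at least 1.8 in each of two replicates, scored against plate mean and spread of sample wells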;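 also: positive z means more ATP and so rescue of galactose-driven cybrid death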). The settings on record: complex I mutant cybrid cells, 72 h, stronger effect = higher value.
[21] abbreviates: measured here: epithelial PC-3E GFP cell survival.
The mark [22] stands for this setting: measured here: mesenchymal TEM4-18 mCherry cell survival.
Where [23] appears, read: measured here: relative caspase fold change +Dox/-Dox.
Where [24] appears, read: measured here: total cells with miR-34 induction, stronger effect = lower value.
[25] abbreviates: measured here: total cells without miR-34 induction.
The mark [26] stands for this setting: MELAS cybrid survival, CellTiter-Glo 48 h, stronger effect = higher value.
Setting [27] is: Rieske KO mouse fibroblast survival, CellTiter-Glo 72 h.

Sequence of NAD(+) hydrolase SARM1 (Homo sapiens) (Q6SZW1 whole entry, looked up, the tested form may be a part): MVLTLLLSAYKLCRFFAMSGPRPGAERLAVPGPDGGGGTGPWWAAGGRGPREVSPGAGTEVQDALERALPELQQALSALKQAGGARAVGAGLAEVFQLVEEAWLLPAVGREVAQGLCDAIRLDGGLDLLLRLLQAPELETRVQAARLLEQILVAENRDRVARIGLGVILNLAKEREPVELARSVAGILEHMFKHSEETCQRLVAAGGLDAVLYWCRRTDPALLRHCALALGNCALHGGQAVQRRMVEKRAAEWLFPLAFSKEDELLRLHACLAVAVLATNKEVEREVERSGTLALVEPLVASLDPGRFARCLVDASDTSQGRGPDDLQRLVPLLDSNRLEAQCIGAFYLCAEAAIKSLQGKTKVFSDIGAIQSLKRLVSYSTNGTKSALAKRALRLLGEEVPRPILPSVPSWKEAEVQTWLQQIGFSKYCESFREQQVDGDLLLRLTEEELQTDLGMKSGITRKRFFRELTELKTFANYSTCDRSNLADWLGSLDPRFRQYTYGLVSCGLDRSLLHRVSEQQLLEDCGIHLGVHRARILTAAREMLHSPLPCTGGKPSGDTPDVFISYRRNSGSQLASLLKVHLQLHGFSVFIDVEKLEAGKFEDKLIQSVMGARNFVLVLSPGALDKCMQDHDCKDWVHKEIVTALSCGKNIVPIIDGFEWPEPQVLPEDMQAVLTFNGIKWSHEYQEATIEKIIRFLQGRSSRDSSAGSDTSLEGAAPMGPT

In assay [1], `CC(CCc1ccccc1)NC(C)C(O)c1ccc(O)cc1` (configuration not stated) had a score of 1.53. In addition, the cytochrome c release ratio in assay [2] amounted to 0.84. For the same molecule, the inhibition of aggregation in [3] came out at 63.6%. Also, the parasite load remaining in assay [4] was 75.2% (inactive) and 69.3% (inactive). The viability in assay [4] was 72.4% and 90.8%. Also, the nuclear beta-catenin stimulation in assay [5] (at 10 µM) is -0.2% (inactive); in assay [5] (stimulation, at 2 µM) it was -0.9%. Also, in assay [6], the insulin secretion stimulation was 43.4% (active). For the same molecule, the viability decrease in [7] was -3.7% (inactive). In addition, the tube area decrease in assay [8] is 16.8% (inactive). For the same molecule, in assay [9], the GLP1 secretion stimulation was -0.5% (inactive). Also, in assay [10], the inhibition of viability was 16.9% (inactive). Besides, the results for the viability decrease (inhibition) in assay [11] and in [12] were 24.3% (inactive) and -7.8% (inactive), respectively. Moreover, the inhibition in assay [13] is 14.2% (inactive). Moreover, in assay [14], the red/green cell ratio (normalised) was 1.03 (inactive). In addition, the normalised cell number in assay [14] (setting [21]) worked out at 1.2; in assay [14] (setting [22]), 1.24. Also, in assay [15], the activity remaining was 82.9% (inactive). For the same molecule, the fold change in assay [16] (stronger effect = lower value) is 1.06 (inactive) and 0.798 (inactive); in assay [16] (setting [23]) it was 0.901 and 0.92. In addition, the cell count in [16] (setting [24]) is 10600 and 10000; in [16] (setting [25]), 10000 and 12600. Also, the z-score in assay [17] (setting [26]) was 0.615 (inactive); in assay [17] (setting [27]), -0.62; in [20] it was -0.555 (inactive). Besides, the remaining NAD in assay [18] is 10 nM (inactive). In assay [19], the luciferase signal was 40 AU (inactive).
As for `Clc1ccc(CO/N=C(\Cn2ccnc2)c2ccc(Cl)cc2Cl)c(Cl)c1`, the parasite load remaining in assay [4] was 88.3% (inactive) and 30.5% (inactive) and 1.97% (inactive). Moreover, the viability in assay [4] was 76.2% and 91.5% and 53%. The nuclear beta-catenin stimulation in [5] (at 10 µM) was 27.8% (inactive); in assay [5] (stimulation, at 2 µM), 3.3%. Besides, the insulin secretion stimulation in assay [6] was -0.7% (inactive). The viability decrease in [7] is 101% (active). In [8], the tube area decrease is 109% (active). For the same molecule, the GLP1 secretion stimulation in [9] was 25.7% (active). In addition, the inhibition of viability in assay [10] was 101% (active). Also, the values for the viability decrease (inhibition) in assay [11] and in [12] were 141% (active) and 103% (active), respectively. Also, the inhibition in [13] was -14.7% (inactive). Also, the red/green cell ratio (normalised) in [14] (counts scaled to control wells, 1 = unselective) was 1.02 (inactive). In addition, the normalised cell number in [14] (setting [21]) was 1.03; in assay [14] (setting [22]), 1.05. Further, the activity remaining in assay [15] is 128% (inactive). The fold change in assay [16] (stronger effect = lower value) was 0.851 (inactive); in assay [16] (stronger effect = lower value, cell number ratio, induced over uninduced) it was 1.12 (inactive); in assay [16] (setting [23]), 1.03 and 1.16. The cell count was 7740 and 6080 in assay [16] (setting [24]); 6900 and 7140 in assay [16] (setting [25]). Moreover, the z-score is -0.195 (inactive) and 0.269 (inactive) in assay [17] (setting [26]); 0.707 and 1.28 in [17] (setting [27]); -2.53 (inactive) in assay [20]. In assay [18], the remaining NAD is 10 nM (inactive). The luciferase signal in assay [19] was 52 AU (inactive).
On to `CN1C2CCC(C)(C)C1CC(OC(=O)C(O)(c1cccs1)c1cccs1)C2` (configuration not stated), for which the nuclear beta-catenin stimulation was -1.7% (inactive) in assay [5] (at 10 µM) and -0.6% in assay [5] (stimulation, at 2 µM). The insulin secretion stimulation in assay [6] was 5.6% (inactive). In addition, the viability decrease in assay [7] was 8% (inactive). Also, in assay [8], the tube area decrease was 4.7% (inactive). In addition, the GLP1 secretion stimulation in assay [9] was -0.7% (inactive). Besides, the inhibition of viability in assay [10] was 27.8% (inactive). In addition, the viability decrease (inhibition) in assay [11] is 37.2% (inactive); in assay [12], 27.7% (inactive).
Consider `ClCCCN1CCN(c2cccc(Cl)c2)CC1`, for which the nuclear beta-catenin stimulation in assay [5] (at 10 µM) is -0.9% (inactive); in assay [5] (stimulation, at 2 µM) it was -2.6%. Besides, in assay [6], the insulin secretion stimulation is 1.1% (inactive). Further, in assay [7], the viability decrease is 15% (inactive). Also, in [8], the tube area decrease is -11.1% (inactive). The GLP1 secretion stimulation in assay [9] was 1.5% (inactive). Further, the inhibition of viability in assay [10] is 42.8% (inactive). In addition, the viability decrease (inhibition) is 26.2% (inactive) in assay [11] and 50.1% (active) in [12].
